# Results from the supplement of paper PMC6897291.
# Counter-ions that a name gives are not always drawn.
# Test system: RIVA
# Experiment: growth inhibition by drug plus 177Lu-lilotomab satetraxetan (1 - RLU/untreated control) (fraction); higher = stronger inhibition
# Settings: 177Lu-lilotomab satetraxetan 0.5 ug/ml
# Experimental: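 RIVA (RI-1) ABC-DLBCL cells were pretreated or not for 18 h with 0.5 ug/ml 177Lu-lilotomab satetraxetan (600 MBq/mg), washed and seeded (3000 cells/well) on 384-well plates pre-printed with the Selleck Cambridge Cancer Compound library. Viability was read by RealTime-Glo luminescence on days 3-6 after seeding. Effect = 1 - RLU/mean RLU of the 48 untreated no-drug control wells per plate; Bliss score = (M-E)/(1-Fa).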
SMILES,"growth inhibition by drug plus 177Lu-lilotomab satetraxetan (10 nM, time (day): 3)","growth inhibition by drug plus 177Lu-lilotomab satetraxetan (10 nM, time (day): 4)","growth inhibition by drug plus 177Lu-lilotomab satetraxetan (10 nM, time (day): 5)","growth inhibition by drug plus 177Lu-lilotomab satetraxetan (10 nM, time (day): 6)","growth inhibition by drug plus 177Lu-lilotomab satetraxetan (100 nM, time (day): 3)","growth inhibition by drug plus 177Lu-lilotomab satetraxetan (100 nM, time (day): 4)","growth inhibition by drug plus 177Lu-lilotomab satetraxetan (100 nM, time (day): 5)","growth inhibition by drug plus 177Lu-lilotomab satetraxetan (100 nM, time (day): 6)"
O=C1c2c(O)ccc(O)c2C(=O)c2c(NCCNCCO)ccc(NCCNCCO)c21 [Mitoxantrone Hydrochloride],0.83,0.913,0.95,0.968,0.736,0.92,0.947,0.962
CN(CCOc1ccc(CC2SC(=O)NC2=O)cc1)c1ccccn1 (stereo not given) [Rosiglitazone (Avandia)],0.409,0.548,0.564,0.587,0.382,0.504,0.532,0.523
C[C@]12CC[C@@H]3c4ccc(O)cc4C[C@@H](CCCCCCCCC[S+]([O-])CCCC(F)(F)C(F)(F)F)[C@H]3[C@@H]1CC[C@@H]2O (stereo not given in full),0.418,0.515,0.523,0.531,0.466,0.525,0.532,0.5
CCOc1ccc(Cc2cc([C@@H]3O[C@H](CO)[C@@H](O)[C@H](O)[C@H]3O)ccc2Cl)cc1 [Dapagliflozin],0.595,0.635,0.644,0.658,0.517,0.574,0.572,0.572
CN1C(=O)C(Cc2c[nH]c3ccccc23)NC1=S (stereo not given) [Necrostatin-1],0.451,0.501,0.519,0.523,0.368,0.476,0.476,0.476
